# Measured values published in PMC7862700, “An all-to-all approach to the identification of sequence-specific readers for epigenetic DNA modifications on cytosine”.
# How the values were obtained:
# Test in all cases: DAPPL (digital affinity profiling via proximity ligation, sequencing); 10 mM Tris-HCl pH 7.5, 50 mM NaCl, 1 mM DTT, 4% glycerol, room temperature, 30 min; GST-TFs on glutathione beads, 16-mer random dsDNA library, 0.1% formaldehyde crosslink after washing; high values mean tight binding
# [1] = molecular target: T1, FLI1 (Homo sapiens, UniProt Q01543 1-452); settings: protein: recombinant; tags: N-terminal GST; dsDNA, one strand shown
# T1 sequence: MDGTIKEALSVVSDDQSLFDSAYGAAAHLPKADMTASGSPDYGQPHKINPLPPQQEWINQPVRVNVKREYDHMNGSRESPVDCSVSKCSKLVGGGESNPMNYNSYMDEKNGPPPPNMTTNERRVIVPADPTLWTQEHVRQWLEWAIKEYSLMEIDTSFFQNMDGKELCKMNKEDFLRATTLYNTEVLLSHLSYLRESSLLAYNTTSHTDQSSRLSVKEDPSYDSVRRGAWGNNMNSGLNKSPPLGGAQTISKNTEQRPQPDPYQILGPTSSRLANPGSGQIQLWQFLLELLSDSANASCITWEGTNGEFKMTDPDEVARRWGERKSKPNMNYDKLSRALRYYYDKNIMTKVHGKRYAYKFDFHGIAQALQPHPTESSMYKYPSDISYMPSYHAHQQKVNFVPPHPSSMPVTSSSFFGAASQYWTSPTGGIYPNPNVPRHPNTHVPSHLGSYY
# Outline: (§1)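 Binding signal is each hexamer's read frequency for a factor divided by its frequency in the tag-only sample. The factors were GST-fused human transcription factors from yeast, captured on glutathione beads, DNA-barcoded and pooled with that sample. Pools were incubated with 200 nmole of a random double-stranded 16-mer DNA library in Tris/NaCl/DTT/glycerol buffer at room temperature for 30 min, then washed, crosslinked with 0.1% formaldehyde, proximity-ligated with BsaI/T4 ligase (1 h, 37 °C), PCR-amplified and sequenced on an Illumina NextSeq500.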
# [2] = molecular target: T2, ELK1 (Homo sapiens, UniProt P19419 1-428); settings: protein: recombinant; tags: N-terminal GST; dsDNA, one strand shown
# T2 sequence: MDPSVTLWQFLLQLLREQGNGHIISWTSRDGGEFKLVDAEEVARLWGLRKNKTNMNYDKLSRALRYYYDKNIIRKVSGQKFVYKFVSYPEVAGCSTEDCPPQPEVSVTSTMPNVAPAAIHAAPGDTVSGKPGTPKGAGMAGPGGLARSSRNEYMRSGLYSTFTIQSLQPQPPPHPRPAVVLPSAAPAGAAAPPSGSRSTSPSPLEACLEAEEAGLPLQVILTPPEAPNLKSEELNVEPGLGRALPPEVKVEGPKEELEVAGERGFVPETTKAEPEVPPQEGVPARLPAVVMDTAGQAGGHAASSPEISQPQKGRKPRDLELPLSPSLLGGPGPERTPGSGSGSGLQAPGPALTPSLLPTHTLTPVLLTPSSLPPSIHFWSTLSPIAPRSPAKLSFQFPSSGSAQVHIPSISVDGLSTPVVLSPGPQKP
# Outline: as §1
# [3] = molecular target: T3, GABPA (Homo sapiens, UniProt Q06546 1-454); settings: protein: recombinant; tags: N-terminal GST; dsDNA, one strand shown
# T3 sequence: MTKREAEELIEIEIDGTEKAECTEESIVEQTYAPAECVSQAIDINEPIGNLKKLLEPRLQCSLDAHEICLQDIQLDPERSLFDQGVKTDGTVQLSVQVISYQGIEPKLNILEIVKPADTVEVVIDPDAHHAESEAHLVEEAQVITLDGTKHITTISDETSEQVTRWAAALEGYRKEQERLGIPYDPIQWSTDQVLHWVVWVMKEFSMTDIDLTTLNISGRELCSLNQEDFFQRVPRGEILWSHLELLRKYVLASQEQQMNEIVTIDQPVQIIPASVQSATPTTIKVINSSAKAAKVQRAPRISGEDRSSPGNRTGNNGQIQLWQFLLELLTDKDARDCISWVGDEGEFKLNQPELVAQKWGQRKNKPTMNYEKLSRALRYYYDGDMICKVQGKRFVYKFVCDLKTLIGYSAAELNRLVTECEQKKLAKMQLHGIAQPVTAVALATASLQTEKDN
# Outline: as §1
# [4] = molecular target: T4, ERG (Homo sapiens, UniProt P11308 1-479); settings: protein: recombinant; tags: N-terminal GST; dsDNA, one strand shown
# T4 sequence: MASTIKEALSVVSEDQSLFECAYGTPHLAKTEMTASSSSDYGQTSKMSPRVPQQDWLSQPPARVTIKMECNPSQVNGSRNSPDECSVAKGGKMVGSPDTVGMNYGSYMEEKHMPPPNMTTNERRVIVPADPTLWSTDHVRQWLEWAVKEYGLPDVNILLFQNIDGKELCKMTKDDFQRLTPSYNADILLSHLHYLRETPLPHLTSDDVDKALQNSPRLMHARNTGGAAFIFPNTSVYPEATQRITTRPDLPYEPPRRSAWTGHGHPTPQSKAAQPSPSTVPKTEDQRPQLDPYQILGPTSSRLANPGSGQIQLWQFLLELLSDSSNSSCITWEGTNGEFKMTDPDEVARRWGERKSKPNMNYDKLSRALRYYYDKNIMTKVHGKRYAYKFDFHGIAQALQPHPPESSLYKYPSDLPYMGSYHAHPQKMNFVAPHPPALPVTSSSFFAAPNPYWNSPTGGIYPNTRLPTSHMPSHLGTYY
# Outline: as §1
# [5] = molecular target: ELF1 (Homo sapiens, UniProt P32519 1-619); settings: protein: recombinant; tags: N-terminal GST; dsDNA, one strand shown
# Outline: as §1
# [6] = molecular target: T5, EHF (Homo sapiens, UniProt Q9NZC4 1-300); settings: protein: recombinant; tags: N-terminal GST; dsDNA, one strand shown
# T5 sequence: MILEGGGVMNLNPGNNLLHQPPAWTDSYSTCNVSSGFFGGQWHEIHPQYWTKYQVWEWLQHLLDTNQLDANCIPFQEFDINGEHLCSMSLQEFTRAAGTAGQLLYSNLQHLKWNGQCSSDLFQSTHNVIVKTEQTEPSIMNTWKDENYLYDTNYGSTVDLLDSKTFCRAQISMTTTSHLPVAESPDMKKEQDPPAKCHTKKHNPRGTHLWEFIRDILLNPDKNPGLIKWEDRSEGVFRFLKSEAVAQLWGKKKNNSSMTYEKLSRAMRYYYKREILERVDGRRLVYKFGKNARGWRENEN
# Outline: as §1
# [7] = molecular target: SPI1 (Homo sapiens, UniProt P17947 1-270); settings: protein: recombinant; tags: N-terminal GST; dsDNA, one strand shown
# Outline: as §1
# [8] = molecular target: SPIB (Homo sapiens, UniProt Q01892 1-262); settings: protein: recombinant; tags: N-terminal GST; dsDNA, one strand shown
# Outline: as §1
# [9] = molecular target: T6, ELK3 (Homo sapiens, UniProt P41970 1-407); settings: protein: recombinant; tags: N-terminal GST; dsDNA, one strand shown
# T6 sequence: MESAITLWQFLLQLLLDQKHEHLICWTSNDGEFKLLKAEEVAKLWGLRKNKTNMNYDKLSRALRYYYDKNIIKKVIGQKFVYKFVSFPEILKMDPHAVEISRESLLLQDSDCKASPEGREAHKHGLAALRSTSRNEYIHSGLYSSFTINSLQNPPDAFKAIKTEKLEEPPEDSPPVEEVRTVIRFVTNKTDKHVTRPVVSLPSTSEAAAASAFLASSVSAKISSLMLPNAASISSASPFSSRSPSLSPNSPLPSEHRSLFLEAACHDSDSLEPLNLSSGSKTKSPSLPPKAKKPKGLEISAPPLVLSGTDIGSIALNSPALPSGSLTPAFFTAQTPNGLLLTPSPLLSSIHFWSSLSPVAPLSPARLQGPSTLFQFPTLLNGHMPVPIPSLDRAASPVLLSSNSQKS
# Outline: as §1
# [10] = molecular target: T7, FEV (Homo sapiens, UniProt Q99581 1-238); settings: protein: recombinant; tags: N-terminal GST; dsDNA, one strand shown
# T7 sequence: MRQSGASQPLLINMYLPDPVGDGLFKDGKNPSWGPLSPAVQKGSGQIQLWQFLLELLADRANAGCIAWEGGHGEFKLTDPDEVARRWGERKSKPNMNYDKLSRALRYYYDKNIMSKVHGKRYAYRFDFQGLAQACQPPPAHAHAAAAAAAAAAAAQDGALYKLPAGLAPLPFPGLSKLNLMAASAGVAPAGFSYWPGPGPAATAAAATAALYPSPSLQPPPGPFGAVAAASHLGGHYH
# Outline: as §1
# [11] = molecular target: ETV5 (Homo sapiens, UniProt P41161 1-510); settings: protein: recombinant; tags: N-terminal GST; dsDNA, one strand shown
# Outline: as §1
# [12] = molecular target: HSF1 (Homo sapiens, UniProt Q00613 1-529); settings: protein: recombinant; tags: N-terminal GST; chain copies: 3; dsDNA, one strand shown
# Outline: as §1
# [13] = molecular target: T8, SPIC (Homo sapiens, UniProt Q8N5J4 1-248); settings: protein: recombinant; tags: N-terminal GST; dsDNA, one strand shown
# T8 sequence: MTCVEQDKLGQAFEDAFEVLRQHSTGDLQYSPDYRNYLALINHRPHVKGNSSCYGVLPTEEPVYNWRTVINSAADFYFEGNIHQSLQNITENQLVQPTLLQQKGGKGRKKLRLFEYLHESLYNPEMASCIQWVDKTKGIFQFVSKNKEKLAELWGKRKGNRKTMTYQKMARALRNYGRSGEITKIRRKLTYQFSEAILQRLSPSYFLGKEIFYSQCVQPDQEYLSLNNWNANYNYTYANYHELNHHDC
# Outline: as §1
# [14] = molecular target: ELF4 (Homo sapiens, UniProt Q99607 1-663); settings: protein: recombinant; tags: N-terminal GST; dsDNA, one strand shown
# Outline: as §1
# [15] = molecular target: T9, ELK4 (Homo sapiens, UniProt P28324-2 1-405); settings: protein: recombinant; tags: N-terminal GST; dsDNA, one strand shown
# T9 sequence: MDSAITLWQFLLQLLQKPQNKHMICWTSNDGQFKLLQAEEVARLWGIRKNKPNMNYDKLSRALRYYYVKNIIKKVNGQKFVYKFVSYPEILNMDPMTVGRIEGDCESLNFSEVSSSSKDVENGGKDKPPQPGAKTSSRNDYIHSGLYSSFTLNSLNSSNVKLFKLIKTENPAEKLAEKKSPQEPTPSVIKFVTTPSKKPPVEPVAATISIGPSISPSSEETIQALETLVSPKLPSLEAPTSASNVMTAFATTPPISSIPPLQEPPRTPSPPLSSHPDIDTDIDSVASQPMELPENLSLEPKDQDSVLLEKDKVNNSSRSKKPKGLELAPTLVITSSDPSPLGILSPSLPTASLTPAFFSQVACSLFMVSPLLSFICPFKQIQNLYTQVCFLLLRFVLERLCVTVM
# Outline: as §1
# [16] = molecular target: T10, ETV2 (Homo sapiens, UniProt O00321 1-342); settings: protein: recombinant; tags: N-terminal GST; dsDNA, one strand shown
# T10 sequence: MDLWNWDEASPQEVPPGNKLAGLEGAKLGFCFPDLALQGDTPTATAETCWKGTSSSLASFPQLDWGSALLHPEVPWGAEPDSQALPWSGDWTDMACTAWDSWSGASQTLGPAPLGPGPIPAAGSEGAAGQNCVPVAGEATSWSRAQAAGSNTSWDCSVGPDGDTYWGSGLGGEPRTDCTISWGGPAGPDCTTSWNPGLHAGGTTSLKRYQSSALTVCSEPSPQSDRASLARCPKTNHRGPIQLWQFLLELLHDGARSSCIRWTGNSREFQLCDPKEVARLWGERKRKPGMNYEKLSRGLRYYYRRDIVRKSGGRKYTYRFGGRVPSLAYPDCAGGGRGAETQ
# Outline: as §1
# [17] = molecular target: T11, ELF3 (Homo sapiens, UniProt P78545 1-371); settings: protein: recombinant; tags: N-terminal GST; dsDNA, one strand shown
# T11 sequence: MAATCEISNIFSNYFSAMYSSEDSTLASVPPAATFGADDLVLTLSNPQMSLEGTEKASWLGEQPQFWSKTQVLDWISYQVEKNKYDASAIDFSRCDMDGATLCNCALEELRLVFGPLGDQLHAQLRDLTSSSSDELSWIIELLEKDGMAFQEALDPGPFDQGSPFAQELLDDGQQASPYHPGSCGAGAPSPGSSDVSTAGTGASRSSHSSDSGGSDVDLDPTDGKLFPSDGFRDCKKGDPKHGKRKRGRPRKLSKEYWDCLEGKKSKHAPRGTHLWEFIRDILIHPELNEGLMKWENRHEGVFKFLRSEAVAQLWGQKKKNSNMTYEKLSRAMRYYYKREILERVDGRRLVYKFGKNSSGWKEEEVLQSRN
# Outline: as §1
# [18] = molecular target: CRX (Homo sapiens, UniProt O43186 1-299); settings: protein: recombinant; tags: N-terminal GST; dsDNA, one strand shown
# Outline: as §1
# [19] = molecular target: ETV1 (Homo sapiens, UniProt P50549 1-477); settings: protein: recombinant; tags: N-terminal GST; dsDNA, one strand shown
# Outline: as §1
# Chain of ETV5 (P41161 whole entry): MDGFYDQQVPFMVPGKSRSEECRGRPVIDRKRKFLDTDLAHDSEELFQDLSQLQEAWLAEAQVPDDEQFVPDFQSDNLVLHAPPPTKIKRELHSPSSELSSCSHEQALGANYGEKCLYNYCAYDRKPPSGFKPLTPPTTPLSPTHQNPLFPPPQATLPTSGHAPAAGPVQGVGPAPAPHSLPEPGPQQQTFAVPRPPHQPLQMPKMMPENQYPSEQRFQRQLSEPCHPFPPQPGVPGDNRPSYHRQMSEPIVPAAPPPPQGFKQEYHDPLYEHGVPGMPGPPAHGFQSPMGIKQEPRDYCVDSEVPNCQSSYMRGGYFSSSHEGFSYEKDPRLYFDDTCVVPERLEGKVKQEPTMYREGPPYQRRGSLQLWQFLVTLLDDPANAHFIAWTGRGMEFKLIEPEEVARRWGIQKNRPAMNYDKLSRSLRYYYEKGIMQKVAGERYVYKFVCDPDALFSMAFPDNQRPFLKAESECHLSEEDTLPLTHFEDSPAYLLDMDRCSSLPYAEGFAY
# Chain of HSF1 (Q00613 whole entry): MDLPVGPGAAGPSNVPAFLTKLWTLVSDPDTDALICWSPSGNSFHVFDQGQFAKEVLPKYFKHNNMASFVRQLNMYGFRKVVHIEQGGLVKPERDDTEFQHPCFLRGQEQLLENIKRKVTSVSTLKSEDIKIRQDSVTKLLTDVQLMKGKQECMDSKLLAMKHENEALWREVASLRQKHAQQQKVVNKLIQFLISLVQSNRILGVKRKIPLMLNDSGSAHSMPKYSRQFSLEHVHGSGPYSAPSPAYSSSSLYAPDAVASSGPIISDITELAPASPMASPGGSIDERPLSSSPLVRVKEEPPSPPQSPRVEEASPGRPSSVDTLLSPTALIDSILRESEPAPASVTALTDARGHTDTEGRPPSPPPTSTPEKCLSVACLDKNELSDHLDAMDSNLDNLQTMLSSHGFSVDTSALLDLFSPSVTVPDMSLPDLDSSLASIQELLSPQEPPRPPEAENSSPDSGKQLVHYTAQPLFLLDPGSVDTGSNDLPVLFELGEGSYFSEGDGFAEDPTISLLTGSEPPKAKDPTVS
# Chain of ETV1 (P50549 whole entry): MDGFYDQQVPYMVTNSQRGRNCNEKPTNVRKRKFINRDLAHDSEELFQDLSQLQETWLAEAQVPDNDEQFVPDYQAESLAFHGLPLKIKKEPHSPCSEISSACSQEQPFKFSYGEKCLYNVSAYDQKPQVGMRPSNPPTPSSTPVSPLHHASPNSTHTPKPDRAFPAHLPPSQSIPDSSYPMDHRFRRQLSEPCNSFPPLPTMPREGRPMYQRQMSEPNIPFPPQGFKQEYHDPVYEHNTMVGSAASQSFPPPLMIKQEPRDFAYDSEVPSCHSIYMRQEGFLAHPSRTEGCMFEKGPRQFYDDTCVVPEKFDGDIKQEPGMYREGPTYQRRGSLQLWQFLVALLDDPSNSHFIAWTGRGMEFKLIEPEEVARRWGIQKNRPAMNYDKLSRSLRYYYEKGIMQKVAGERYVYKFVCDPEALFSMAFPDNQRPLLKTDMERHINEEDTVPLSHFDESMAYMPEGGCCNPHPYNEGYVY
# Chain of SPIB (Q01892 whole entry): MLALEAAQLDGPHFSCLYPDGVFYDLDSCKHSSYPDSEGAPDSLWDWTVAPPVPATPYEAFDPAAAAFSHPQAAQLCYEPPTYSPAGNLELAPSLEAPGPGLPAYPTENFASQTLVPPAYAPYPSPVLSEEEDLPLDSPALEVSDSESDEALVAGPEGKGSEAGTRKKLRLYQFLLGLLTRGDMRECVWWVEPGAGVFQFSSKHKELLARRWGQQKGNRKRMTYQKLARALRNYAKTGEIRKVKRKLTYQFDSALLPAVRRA
# Chain of ELF1 (P32519 whole entry): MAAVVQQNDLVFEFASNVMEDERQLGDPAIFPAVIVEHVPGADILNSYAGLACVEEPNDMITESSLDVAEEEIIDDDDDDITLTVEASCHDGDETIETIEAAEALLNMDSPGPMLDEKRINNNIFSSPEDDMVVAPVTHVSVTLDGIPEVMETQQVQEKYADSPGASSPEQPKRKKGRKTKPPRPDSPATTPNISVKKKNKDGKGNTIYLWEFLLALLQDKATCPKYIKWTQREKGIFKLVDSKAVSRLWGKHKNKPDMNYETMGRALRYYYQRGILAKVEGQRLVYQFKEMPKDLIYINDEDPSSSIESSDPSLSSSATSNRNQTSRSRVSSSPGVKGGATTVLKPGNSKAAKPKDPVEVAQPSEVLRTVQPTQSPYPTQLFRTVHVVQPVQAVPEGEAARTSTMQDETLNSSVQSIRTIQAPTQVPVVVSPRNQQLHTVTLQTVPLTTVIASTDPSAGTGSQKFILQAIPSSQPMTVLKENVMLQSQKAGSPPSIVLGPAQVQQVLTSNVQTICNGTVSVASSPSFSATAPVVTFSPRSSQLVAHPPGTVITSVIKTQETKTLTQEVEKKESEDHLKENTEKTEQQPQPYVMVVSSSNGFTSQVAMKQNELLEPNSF
# Chain of ELF4 (Q99607 whole entry): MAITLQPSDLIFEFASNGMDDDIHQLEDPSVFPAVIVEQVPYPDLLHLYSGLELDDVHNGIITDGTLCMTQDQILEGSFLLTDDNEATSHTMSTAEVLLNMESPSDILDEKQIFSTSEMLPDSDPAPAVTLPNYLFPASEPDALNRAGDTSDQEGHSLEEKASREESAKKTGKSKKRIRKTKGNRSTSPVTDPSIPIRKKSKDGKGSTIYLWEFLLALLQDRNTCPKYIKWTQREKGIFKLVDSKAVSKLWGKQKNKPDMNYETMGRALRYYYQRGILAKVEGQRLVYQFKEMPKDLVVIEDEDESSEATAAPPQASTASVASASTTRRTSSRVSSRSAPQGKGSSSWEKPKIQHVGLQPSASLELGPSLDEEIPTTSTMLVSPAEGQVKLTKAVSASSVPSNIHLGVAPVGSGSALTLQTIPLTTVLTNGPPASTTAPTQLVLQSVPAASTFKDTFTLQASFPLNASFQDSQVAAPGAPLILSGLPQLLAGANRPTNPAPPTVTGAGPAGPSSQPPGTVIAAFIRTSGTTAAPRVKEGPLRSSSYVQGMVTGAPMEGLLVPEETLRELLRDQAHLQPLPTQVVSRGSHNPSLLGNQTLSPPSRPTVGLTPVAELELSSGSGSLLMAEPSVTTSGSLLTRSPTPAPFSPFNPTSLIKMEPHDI
# Chain of CRX (O43186 whole entry): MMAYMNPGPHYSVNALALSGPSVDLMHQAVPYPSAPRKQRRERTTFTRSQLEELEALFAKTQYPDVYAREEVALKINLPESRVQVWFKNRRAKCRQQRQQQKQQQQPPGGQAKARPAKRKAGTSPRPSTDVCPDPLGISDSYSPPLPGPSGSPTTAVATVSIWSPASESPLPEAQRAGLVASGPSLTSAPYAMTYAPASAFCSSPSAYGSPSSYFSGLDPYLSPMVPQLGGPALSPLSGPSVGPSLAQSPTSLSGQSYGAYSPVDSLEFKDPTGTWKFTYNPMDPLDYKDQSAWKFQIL
sequence,measurement,setting,value
ATTACT,binding signal,[1],"1.3 fold enrichment (6-mer frequency, TF over GST control)"
same,binding signal,[2],"1.12 fold enrichment (6-mer frequency, TF over GST control)"
same,binding signal,[3],"1.29 fold enrichment (6-mer frequency, TF over GST control)"
same,binding signal,[4],"1.22 fold enrichment (6-mer frequency, TF over GST control)"
same,binding signal,[5],"1.28 fold enrichment (6-mer frequency, TF over GST control)"
same,binding signal,[6],"1.27 fold enrichment (6-mer frequency, TF over GST control)"
same,binding signal,[7],"1.28 fold enrichment (6-mer frequency, TF over GST control)"
same,binding signal,[8],"1.33 fold enrichment (6-mer frequency, TF over GST control)"
same,binding signal,[9],"1.24 fold enrichment (6-mer frequency, TF over GST control)"
same,binding signal,[10],"1.27 fold enrichment (6-mer frequency, TF over GST control)"
same,binding signal,[11],"1.23 fold enrichment (6-mer frequency, TF over GST control)"
same,binding signal,[12],"1.66 fold enrichment (6-mer frequency, TF over GST control)"
same,binding signal,[13],"1.38 fold enrichment (6-mer frequency, TF over GST control)"
same,binding signal,[14],"1.19 fold enrichment (6-mer frequency, TF over GST control)"
same,binding signal,[15],"1.39 fold enrichment (6-mer frequency, TF over GST control)"
same,binding signal,[16],"1.48 fold enrichment (6-mer frequency, TF over GST control)"
same,binding signal,[17],"1.39 fold enrichment (6-mer frequency, TF over GST control)"
same,binding signal,[18],"2.22 fold enrichment (6-mer frequency, TF over GST control)"
same,binding signal,[19],"1.35 fold enrichment (6-mer frequency, TF over GST control)"
